Anthrax LT inh – inhibitors of anthrax lethal toxin internalization | Cells, anthrax lethal toxin internalization, FRET ratio (460/530) | Potency, µM (series often up to 40 µM), without a hit: top-dose activity change, negative = inhibition, most hits filed as inhibitors | 70,000 compounds, 0.67% hits; further: on the % scale 0 is the no-effect control and ±100 the full control effect; nearly all actives have a fitted effect of over 50% in size
AmpC nodet inh – blocks E. coli AmpC beta-lactamase in absence of detergent; P00811; AmpC nitrocefin hydrolysis, absorbance 480 nm, no detergent; Potency, µM (top dose mostly 28.7 µM), for inactives: at the highest dose activity change, negative = inhibition; 71,000 compounds, 1.8% hits; AID 585; further: % of control where 0% means no effect
Target sequence (P00811 whole entry, looked up): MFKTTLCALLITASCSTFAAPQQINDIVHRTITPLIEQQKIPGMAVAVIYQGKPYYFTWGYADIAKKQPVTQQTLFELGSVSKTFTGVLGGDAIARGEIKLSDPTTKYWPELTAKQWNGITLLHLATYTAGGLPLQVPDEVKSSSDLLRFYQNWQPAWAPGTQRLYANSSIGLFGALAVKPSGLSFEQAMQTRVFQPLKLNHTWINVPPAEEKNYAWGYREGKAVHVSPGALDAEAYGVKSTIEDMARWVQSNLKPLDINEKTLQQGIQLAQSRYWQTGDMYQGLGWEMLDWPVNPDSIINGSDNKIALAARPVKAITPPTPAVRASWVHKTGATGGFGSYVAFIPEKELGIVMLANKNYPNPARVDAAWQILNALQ
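AmpC, 20 mM phosphate pH 7.0; 15 min cpd preinc, RT; start with nitrocefin (800 uM stock); A480 kinetic read, 20 s intervals, 4 min. No-enzyme wells = negative control.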
AmpC inh det – AmpC beta-lactamase inhibition, detergent assay; 71,000 compounds, 0.09% hits; purified AmpC, nitrocefin hydrolysis with detergent; P00811; AID 584; Potency, µM (titrated, usually from 28.7 µM), for inactives: at the highest dose activity change, negative = inhibition; active means well fitted curve in the direction sought with a large enough effect; inconclusive means small, poorly fitted or top-dose-only effect; further: on the % scale 0 is the no-effect control and ±100 the full control effect
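E. coli AmpC (5.3 nM) in 20 mM phosphate pH 7.0 with 0.01% Triton X-100, preincubated 15 min RT with compound; nitrocefin (2 uL of 800 uM stock) hydrolysis followed by 480 nm absorbance every 20 s over 4 min.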
Prx2 Sm inh – blocks S. mansoni peroxiredoxin 2 enzymatic activity; S. mansoni Prx2 activity coupled to TGR/GSH (TGR is thioredoxin glutathione reductase), NADPH fluorescence loss, qHTS; 65,000 compounds, 0.07% hits; Potency, µM
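Activity is read as the drop in NADPH fluorescence (365/450 nm), recorded every 30 sec for 8 min after H2O2 addition. Prx2 is coupled to TGR-driven NADPH oxidation through glutathione, in phosphate buffer pH 7.4.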
* hit, by the source's call; [ ] = remark or other dose. The list is not random: actives were taken first. Their share in the collection is about 2.6%. Unless noted, the call rests on the fitted dose curve. Potency means the concentration at half of the fitted maximal effect.

Results for CO/N=C\[C@@H](NS(=O)(=O)c1ccc(C)cc1)[C@H](C)/C=C\CC(=O)OC ?
Anthrax LT inh: 23.6%[8 µM]

How did O=C(CCCCn1c(=O)[nH]c2ccccc2c1=O)NC1CCN(Cc2ccccc2)CC1 do in these assays?
Anthrax LT inh: -14.1%; AmpC nodet inh: 3.16µM*[single pt active]; AmpC inh det: 15.5%; Prx2 Sm inh: >57

How did c1ccc(CC2CCN(c3nc4ccccc4n4nnnc34)CC2)cc1 do in these assays?
Anthrax LT inh: -7.6%; AmpC nodet inh: 12.6µM*; AmpC inh det: 12.0%; Prx2 Sm inh: >57

How did CN(C)CS/C(N)=N/[C@H](O)C(Cl)(Cl)Cl do in these assays?
Anthrax LT inh: -14.9%[8 µM]; AmpC nodet inh: -6.9%[5.75 µM]; AmpC inh det: -2.0%[5.75 µM]; Prx2 Sm inh: >57

Results for CC(=O)N[C@@H](c1ccccc1)[C@]1(C)C[C@H]1[C@@H](C)C(=O)Nc1ccc2ccccc2c1 ?
Anthrax LT inh: -24.6%; AmpC nodet inh: 110.8%; AmpC inh det: 0.0%; Prx2 Sm inh: >57

Results for Fc1ccc(C2CC(c3ccccc3)n3ncnc3N2)cc1 (stereo not drawn) ?
Anthrax LT inh: -29.6%; AmpC nodet inh: 19.7%; AmpC inh det: -4.9%; Prx2 Sm inh: >57

How did O=C(Cn1nc(Cc2cccnc2)c2ccccc2c1=O)N1CCC2(CC1)OCCO2 do in these assays?
Anthrax LT inh: 11.3%; AmpC nodet inh: -5.5%; AmpC inh det: 0.7%; Prx2 Sm inh: >57

Results for COc1ccccc1OCC(=O)N(Cc1nc(-c2ccc(Cl)cc2)no1)C(C)C ?
Anthrax LT inh: inconclusive; AmpC nodet inh: 160.0%; AmpC inh det: 7.4%; Prx2 Sm inh: >57

Results for CC(=O)NCCNc1nc(-c2ccccc2C(F)(F)F)nc2ccccc12 ?
Anthrax LT inh: 6.1%; AmpC nodet inh: 29.3%; AmpC inh det: 11.0%; Prx2 Sm inh: >57

How did CN1CCc2ccccc2[C@@H]1Cc1ccccc1NC(=O)c1sc2ccccc2c1Cl do in these assays?
Anthrax LT inh: -22.3%[8 µM]; AmpC nodet inh: -11.4%[5.75 µM]; AmpC inh det: -4.8%[5.75 µM]; Prx2 Sm inh: >57

Results for COC(=O)CS(=O)(=O)c1nnc([C@H](Cc2ccccc2)NC(=O)OC(C)(C)C)o1 ?
AmpC nodet inh: inconclusive; AmpC inh det: 3.98µM*; Prx2 Sm inh: inconclusive

Results for Cc1cc2c(c(=O)o1)[C@@H](O)[C@H]1O[C@@H]1C2=O ?
Anthrax LT inh: -11.3%[8 µM]

How did O=C(CC1Oc2ccccc2NC1=O)NCCCN1CCOCC1 (stereo not drawn) do in these assays?
Anthrax LT inh: 7.5%; AmpC nodet inh: 2.1%; AmpC inh det: 9.2%; Prx2 Sm inh: >57

How did Cc1oc(C)c2c(=O)ccc3c(c12)OC(N)=C(C#N)C3c1ccccc1 (stereo not drawn) do in these assays?
Anthrax LT inh: -23.9%; AmpC nodet inh: -16.8%; AmpC inh det: -3.9%; Prx2 Sm inh: >57

How did CN(Cc1ccco1)C(=O)C(Cc1ccccc1)NS(=O)(=O)c1ccc2c(c1)CCC(=O)N2 (stereo not drawn) do in these assays?
Anthrax LT inh: 2.3%; AmpC nodet inh: 3.98µM*[single pt active]; AmpC inh det: 16.8%; Prx2 Sm inh: >57

How did O=c1c(-c2ccc3c(c2)OCCO3)coc2c(CN3CCOCC3)c(O)ccc12 do in these assays?
Anthrax LT inh: -18.5%; AmpC nodet inh: 4.2%; AmpC inh det: 12.3%; Prx2 Sm inh: >57

Results for CCC(C)NC(=O)CC1Oc2ccc(C)cc2NC1=O (stereo not drawn) ?
Anthrax LT inh: -3.3%; AmpC nodet inh: 3.98µM*[single pt active]; AmpC inh det: 12.6%; Prx2 Sm inh: >57

What do the screens show for `COc1ccc(C(=O)Nc2cccc(C)c2)cc1S(=O)(=O)N1CCOCC1`?
Anthrax LT inh: 14.7%; AmpC nodet inh: 60.0%; AmpC inh det: -2.0%; Prx2 Sm inh: >57

How did O=C1CCc2cc(S(=O)(=O)N3CCN(C(=O)c4ccco4)CC3)ccc2N1 do in these assays?
Anthrax LT inh: 12.4%; AmpC nodet inh: -8.4%; AmpC inh det: -0.2%; Prx2 Sm inh: >57

Results for COc1ccc(S(=O)(=O)Cc2ccc(C(=O)NCc3ccco3)o2)cc1 ?
Anthrax LT inh: -9.1%; AmpC nodet inh: 3.98µM*[single pt active]; AmpC inh det: 8.3%; Prx2 Sm inh: >57

What do the screens show for `O=C(NCCO)c1ccc2[nH]c3c(c2c1)CCCC3`?
Anthrax LT inh: -13.2%; AmpC nodet inh: 2.3%; AmpC inh det: 5.3%

What do the screens show for `Cc1cc(C)n2nc(S(=O)(=O)NCCc3ccccc3)nc2n1`?
Anthrax LT inh: -9.7%; AmpC nodet inh: 3.98µM*[single pt active]; AmpC inh det: 13.7%; Prx2 Sm inh: >57

Results for Cc1nc2c3ccccc3n(CC#N)c(=O)n2n1 ?
Anthrax LT inh: -10.8%; AmpC nodet inh: 2.51µM*[single pt active]; AmpC inh det: 11.1%; Prx2 Sm inh: >57

Results for CCOc1ccc(Cn2nnc(C(=O)Nc3cc(OC)cc(OC)c3)c2N)cc1 ?
Anthrax LT inh: 19.0%; AmpC nodet inh: 3.16µM*; AmpC inh det: 11.1%; Prx2 Sm inh: >57

What do the screens show for `O=C(CCCn1c(=O)[nH]c2ccccc2c1=O)NC1CCCCCC1`?
Anthrax LT inh: -3.7%; AmpC nodet inh: 12.6%; AmpC inh det: 2.7%; Prx2 Sm inh: >57

How did CNc1nc(Nc2ccc(C(C)=O)cc2)nc(OC(C(F)(F)F)C(F)(F)F)n1 do in these assays?
Anthrax LT inh: 10µM*; AmpC nodet inh: 38.0%; AmpC inh det: 2.0%; Prx2 Sm inh: >57

How did CCCNC[C@H](O)COc1ccccc1C(=O)CCc1ccccc1 do in these assays?
Anthrax LT inh: 1.0%[3.58 µM]; AmpC nodet inh: 21.8%[12.8 µM]; AmpC inh det: -1.7%[12.8 µM]; Prx2 Sm inh: >57

How did CCCNC(=O)C(Cc1ccccc1)NS(=O)(=O)c1ccc2c(c1)CCC(=O)N2 (stereo not drawn) do in these assays?
Anthrax LT inh: -13.7%; AmpC nodet inh: 3.98µM*[single pt active]; AmpC inh det: 12.7%; Prx2 Sm inh: >57

What do the screens show for `COc1ccc(C)cc1C(=O)CCC(=O)Nc1ccccc1N1CCOCC1`?
Anthrax LT inh: 15.8µM*; AmpC nodet inh: 53.9%; AmpC inh det: -2.8%; Prx2 Sm inh: >57

What do the screens show for `O=C(NCCN1CCCCCC1)c1ccc(CS(=O)(=O)c2ccc(Br)cc2)o1`?
Anthrax LT inh: inconclusive; AmpC nodet inh: 3.98µM*[single pt active]; AmpC inh det: 8.4%; Prx2 Sm inh: >57

Results for O=C(COc1ccc(Cl)cc1)NCc1nnc(SCC(=O)Nc2ccccc2)o1 ?
Anthrax LT inh: -3.3%; AmpC nodet inh: 29.9%; AmpC inh det: -4.1%; Prx2 Sm inh: >57

Results for Clc1ccccc1-c1nc(NCc2cccs2)c2ccccc2n1 ?
Anthrax LT inh: inconclusive; AmpC nodet inh: 15.9%; AmpC inh det: 6.9%; Prx2 Sm inh: >57

What do the screens show for `[Cl-].[Cl-].[Hg+2]`?
Anthrax LT inh: inconclusive; AmpC nodet inh: 1.26µM*; AmpC inh det: 12.6µM*

What do the screens show for `COc1ccc(S(=O)(=O)Cc2ccc(C(=O)N3CCc4ccccc4C3)o2)cc1`?
Anthrax LT inh: -14.5%; AmpC nodet inh: 3.16µM*[single pt active]; AmpC inh det: 5.9%; Prx2 Sm inh: >57

Compound activity deposited in PubChem BioAssay by National Center for Advancing Translational Sciences (NCATS).
